# Shown are actives, neighbours in structure and some others; about 6.2% of the full set was active somewhere.
# HT1080 IDH1KD tx – qHTS for induction of synthetic lethality in tumor cells producing 2HG: qHTS for the HT-1080-IDH1KD cell line; HT-1080 IDH1 knockdown viability, ATP luminescence, 48 h; Potency, µM (doses to about 46.1 µM), inactives show at the top dose activity, negative = toxicity, hits mostly cytotoxic; 360,000 tested, 2% active;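 further: 0% = DMSO wells and -100% = cell-free medium wells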
#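 Cytotoxicity counter-line: IDH1KD HT-1080, 48 h, CellTiter-Glo. Curves classed by r2, magnitude and activity.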
# ATXN viability – Viability Counterscreen for Primary qHTS for Inhibitors of ATXN expression; S2 cells (HEK-293 line with an ATXN2-luciferase reporter) viability, CellTiter-Fluor protease fluorescence, 24 h; Potency, µM (doses to about 56.7 µM), actives largely listed as cytotoxic; 400,000 tested, 0.49% active; further: nearly all actives have a fitted effect of over 40% in size
# KB-V1 cytotox – qHTS assay for MDR1-selective chemotherapeutics: Primary screen using the drug-selected MDR subline cells KB-V1 | AID 1347076, 2019 | KB-V1 MDR cells viability, CellTiter-Glo, 72 h | Potency, µM (titrated, usually from 46.1 µM), actives largely listed as cytotoxic | 400,000 tested, 3.4% active; further: on the % scale 0 is the no-effect control and ±100 the full control effect; nearly all actives have a fitted effect of over 60% in size
#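 Drug-selected KB-V1 cells, grown in DMEM lacking phenol red with 10% FBS, receive compound titrations; after three days at 37 degrees C, surviving cell ATP is quantified by CellTiter-Glo luminescence and responses normalized and curve-fitted.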
# KB-3-1 tox – qHTS assay for MDR1-selective chemotherapeutics: Primary screen using the parental adenocarcinoma cell KB-3-1; KB-3-1 viability, CellTiter-Glo ATP luminescence, 72 h; Potency, µM (titrated, usually from 46.1 µM), actives largely listed as cytotoxic; 400,000 tested, 1.4% active; AID 1347075, 2019; further: on the % scale 0 is the no-effect control and ±100 the full control effect; nearly all actives have a fitted effect of over 60% in size
#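 Viability of parental KB-3-1 cells, measured by CellTiter-Glo luminescence, followed a 72 h incubation at 37 °C with pinned compounds in phenol-red-free DMEM containing 10% FBS.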
# ATXN2 expr inh – Primary qHTS for Inhibitors of ATXN expression. 360,000 tested, 0.72% active. HEK-293 ATXN2-luciferase reporter, luminescence, 24 h. Potency, µM (highest dose often 57 µM), for inactives: at the highest dose activity change, negative = inhibition, hits mostly inhibitors. AID 1745845, 2022; further: on the % scale 0 is the no-effect control and ±100 the full control effect; nearly all actives have a fitted effect of over 55% in size
#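 qHTS (up to 57 uM final) was run with 24 h compound exposure of reporter cells at 37 °C. Each well was multiplexed: SteadyGlo luminescence measured ATXN2-luciferase expression after a fluorogenic Gly-Phe-AFC viability readout (25 uM final).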
# HT1080-NT tox – qHTS for induction of synthetic lethality in tumor cells producing 2HG: qHTS for the HT-1080-NT fibrosarcoma cell line | 360,000 tested, 1.6% active | HT-1080-NT fibrosarcoma viability, CellTiter-Glo ATP luminescence, 48 h | Potency, µM (series often up to 46.1 µM), without a hit: at the highest dose activity, negative = less viability, hits mostly cytotoxic | AID 686970, 2013;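 further: NT is the 2HG producing partner of a matched IDH1 knockdown line; 0% = DMSO-treated cells and -100% = media-only wells without cells; nearly all actives have a fitted effect of over 55% in size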
#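 Viability by CellTiter-Glo luminescence after 48 h compound exposure at 37C of HT-1080-NT cells (750/well, RPMI, 5% FBS). % activity scaled between DMSO wells and medium-only wells, then curve-fitted and categorized by curve class.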
# Active calls of the source: *; i = inactive; ? = inconclusive; . = no result given; ! = a repeat was not active; [ ] = remark or other dose. The call rests on the fitted dose curve; in most records, active means well fitted curve in the direction sought with a large enough effect; inconclusive means small, poorly fitted or top-dose-only effect, or another doubt; inactive means no such curve, though single readings can be large; an effect the other way counts as inactive or inconclusive. Potency means the concentration at half of the fitted maximal effect.
SMILES,HT1080 IDH1KD tx,ATXN viability,KB-V1 cytotox,KB-3-1 tox,ATXN2 expr inh,HT1080-NT tox
O=C(c1ccccc1)c1cn(Cc2ccc(F)cc2)c2ccccc2c1=O,.,?,?,?,-23%,.
Cc1cccc(NC(=O)c2n[nH]c([N+](=O)[O-])c2Br)c1C,26µM*,?,?,?,?,?
N#Cc1nc(-c2ccc(OCc3ccccc3Cl)cc2)oc1N1CCC(C(N)=O)CC1,.,.,?,i,.,.
COc1ccc2ncc3c(-c4ccc(C)c(C)c4)nn(CC(=O)Nc4ccccc4)c3c2c1,.,i,?,i,0%,.
NC(=O)C1CCN(c2ncc(-c3cccc(N4CCOCC4)c3)s2)CC1,.,.,i,i,.,.
Cc1cc2c(cc1C)N[C@]1(C[C@H]3CCC(=O)N4CC[C@@H](C1)[C@@H]34)C(=Nc1ccccc1C)N2,.,.,i,i,.,.
CCCn1c(NCc2ccco2)nc2ccccc21,-22%,i,21µM*,i,-5%,1%
O=C(O)c1ccc(/C=C2\COc3ccccc3C2=O)cc1,?,i,i,i,-34%,?
COc1ccccc1CNC(=O)c1c2c(nc3ccccc13)C(=O)N(C1CCCCC1)C2,.,.,i,i,.,.
COc1ccc(N2CCN(C(=S)Nc3cc(C)ccn3)CC2)cc1,.,.,i,i,.,.
CCOc1ccccc1Nc1cc(C)nc2ccc(C)cc12,?,i,12µM*,?,-23%,?
CC1CCN(S(=O)(=O)c2ccc3c(ccc(=O)n3CC(=O)Nc3cccc(F)c3)c2)CC1,.,i,?,i,-9%,.
CN(Cc1cn(Cc2cccc(Cl)c2)nn1)C1CN(Cc2cn(Cc3cccc(Cl)c3)nn2)S(=O)(=O)C1 (stereo not drawn),-16%,i,?,i,0%,-14%
O=c1c2ccccc2nc2n1C(CSCc1ccc(Cl)cc1Cl)CS2 (stereo not drawn),-1%[9.24 µM],i,5.8µM*,?,-27%,-2%
CCn1c(-c2csc3ccccc23)n[nH]c1=S,-1%,i,7.3µM*,18µM*,0%,-2%
Cn1cc(C(=O)[C@@H]2CCc3nc[nH]c3C2)c2ccccc21,.,i,.,.,-9%,.
c1ccc2sc(-c3cc4c(c(OC5CCOC5)c3)OCCN(Cc3cccn3-c3nccs3)C4)nc2c1 (stereo not drawn),.,i,.,.,.,.
Cc1nn(-c2ccccc2)c(C)c1/C=N/NC(=O)CSc1nnc(SCc2ccc(Cl)cc2)s1,?,i,2.3µM*,?,78%,-17%
CCC(=O)Oc1c(C(=O)CC)cc2c(C)cc(=O)oc2c1C,-6%,.,16µM*,i,11%,-5%
CCCC#Cc1ccc2c(c1)O[C@@H](CN(C)Cc1ccc3c(c1)OCO3)[C@H](C)CN([C@@H](C)CO)S2(=O)=O,?,?,?,21µM*,?,?
CCCNC(=O)c1nnsc1S(=O)c1ccc(Cl)cc1 (stereo not drawn),16µM*,.,i,?,?,18µM*
CCCCN(CC)CCNC(=O)c1cc2c(=O)oc3ccc(C)cc3c2s1,.,i,i,i,1%,.
CCCCCCN1C[C@H](n2cc(COC(=O)c3ccccc3)nn2)[C@@H](O)C[C@@H]1c1ccccc1,5%,?,i,i,0%,2%
Oc1ccccc1N1CCN(c2ncnc3scc(-c4ccc(F)cc4)c23)CC1,?,i,i,i,-32%,?
CCn1cc(C(=O)O)c(=O)c2cc(F)c(N/N=C/c3ccccc3)cc21,-18%,i,7.3µM*,?,-20%,-4%
SMILES,HT1080 IDH1KD tx,ATXN viability,KB-V1 cytotox,KB-3-1 tox,ATXN2 expr inh,HT1080-NT tox
CCN(CC)CCOC(=O)c1ccc(NC(=O)c2cn(-c3ccccc3)nc2-c2cccs2)cc1,?,i,i,i,1%[11.3 µM],21µM*
CNC(=S)N(Cc1ccc2c(c1)OCO2)C1CC(=O)N(c2ccc(F)cc2)C1=O (stereo not drawn),-11%,i,16µM*,?,-19%,-24%
CCOc1ccccc1NC(=S)NC1CCCCC1,?,i,23µM*,i,8%,9%
C=CCc1cccc(/C=N/NC(=O)C(=O)Nc2ccc(C)cc2)c1O,-17%,.,i,i,4%,-10%
CCCc1cc(=O)[nH]c(SCc2cc(C(=O)OC)c(C)o2)n1,-10%,i,i,i,-5%,-10%
CCOCN(C(=O)Cn1c(CC(C)C)nc2ccccc21)c1c(C)cccc1CC,.,i,i,i,-14%,.
COc1ccc(OC)c(NC(=O)c2cnc(Nc3ccccc3OC)c3ccccc23)c1,?,i,6.5µM*,7.3µM*,-22%,?
O=C(Nc1ccc(Oc2ccccc2)cc1)c1csc([C@@H]2C[C@H](O)[C@@H](CO)O2)n1,2.6µM*,i,i,i,-16%,?
O=C(Nc1ccc(Cl)cc1)Nc1ccc(Cl)c(C(F)(F)F)c1,.,16µM*!,.,.,?,.
CCc1ccc(CNC(=O)c2cc3c(C)nc4ccccc4c3o2)cc1,-8%,?,i,i,20µM*,0%
Cc1ccc([N+](=O)[O-])cc1NC(=O)CCc1ccccc1,-1%,i,i,i,-15%[11.3 µM],2%
NC(=O)c1ccc[n+](Cc2ccc(-c3ccccc3)cc2)c1,0%,i,i,i,-6%,-11%
N=c1c2c(n(Cc3ccccc3)c3c1CCC3)CCC2,?,i,i,?,-29%,?
CCNc1nc(NCC)nc(N/N=C/c2ccc([N+](=O)[O-])o2)n1,-11%,i,21µM*,?,-18%,-7%

# Compound activity as filed in PubChem.
